Source: the supplement of paper PMC3334620
In all, about 33,000 sequences were measured (“E-score (-0.5 to 0.5)”: median about -0.01, highest 2% from about 0.26 on). Shown is part of a subset that was picked to be rich in the highest values.

These sequences were tested against Ste12 (UniProt P13574) (assay: PBM E-score (8-mer binding enrichment) (E-score (-0.5 to 0.5)); higher = stronger / more preferred TF binding). Details: protein concentration: 200 nM; construct: GST-DNA-binding domain.
Procedure: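 Universal 'all 10-mer' protein binding microarrays (Agilent AMADID 015681) probed with GST-tagged S. cerevisiae TFs (full-length or DBD) made by in vitro transcription/translation (PURExpress), about 100-200 nM. Bound TF was detected with fluorescent anti-GST. Each ungapped 8-mer (which stands for itself and its reverse complement) is scored by the PBM enrichment score (E-score), a modified Wilcoxon-Mann-Whitney statistic from -0.5 to +0.5, computed with the Universal PBM Analysis Suite. Scale: above 0.35 generally sequence-specific binding.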

Sequence of UniProt P13574 (P13574 whole entry, the tested form may be a part): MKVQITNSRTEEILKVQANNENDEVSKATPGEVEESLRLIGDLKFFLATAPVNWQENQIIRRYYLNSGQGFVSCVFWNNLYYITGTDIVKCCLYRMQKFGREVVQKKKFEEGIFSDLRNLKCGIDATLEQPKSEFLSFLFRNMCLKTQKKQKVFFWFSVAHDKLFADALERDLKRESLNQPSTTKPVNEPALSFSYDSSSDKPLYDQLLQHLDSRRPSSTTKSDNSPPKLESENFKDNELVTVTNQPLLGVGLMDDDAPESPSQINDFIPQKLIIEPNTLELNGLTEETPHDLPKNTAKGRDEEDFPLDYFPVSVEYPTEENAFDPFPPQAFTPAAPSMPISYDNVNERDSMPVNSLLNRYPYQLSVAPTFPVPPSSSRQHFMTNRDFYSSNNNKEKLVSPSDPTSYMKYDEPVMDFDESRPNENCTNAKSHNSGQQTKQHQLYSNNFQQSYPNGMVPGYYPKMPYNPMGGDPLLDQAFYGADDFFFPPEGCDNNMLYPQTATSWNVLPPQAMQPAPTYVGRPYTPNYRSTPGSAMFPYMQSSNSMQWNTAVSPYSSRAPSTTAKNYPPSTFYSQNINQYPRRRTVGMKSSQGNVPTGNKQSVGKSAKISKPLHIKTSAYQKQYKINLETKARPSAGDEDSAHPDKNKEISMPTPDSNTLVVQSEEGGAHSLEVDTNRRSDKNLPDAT

| Sequence | PBM E-score |
| --- | --- |
| AATTTATA | 0.274 |
| GATTTCGC | 0.2 |
| GGGTAAAA | 0.295 |
| GAGAAAAA | 0.147 |
| ACAGTGCC | -0.0356 |
| AAAACCTT | 0.142 |
| ATTGGTAC | 0.00439 |
| GGAAGGGA | -0.106 |
| TCGATACA | 0.19 |
| CCACTGAC | -0.126 |
| CAGAAAAG | 0.186 |
| TAATGAGA | 0.168 |
| GGATGAAC | -0.196 |
| GCATTTTA | 0.165 |
| GCACTCCA | -0.161 |
| GGGAGAAC | -0.0492 |
| ACCAGTCT | -0.25 |
| CGTGAAAG | 0.0979 |
| GATCCCCA | 0.0544 |
| CGGATAAA | 0.149 |
| AACTTTGC | -0.0155 |
| ACTATTGG | -0.0275 |
| ACGTTTCC | -0.0394 |
| CGGTGGGA | 0.033 |
| CAGTTAGC | -0.218 |
| AACGATCG | 0.0136 |

| Sequence | PBM E-score |
| --- | --- |
| ATGAGACA | 0.338 |
| CAACATCA | 0.0676 |
| GTGATCGA | 0.161 |
| ATCCTTTG | 0.0895 |
| TAATTCTA | 0.267 |
| GTTCAGAA | -0.0378 |
| GTATCAAA | 0.293 |
| CTTGAGGA | -0.147 |
| AATGAATG | 0.292 |
| CAGCGTCG | -0.0332 |
| TAAATGAA | 0.185 |
| CGAGACAA | 0.0198 |
| CTGTTTGC | -0.0149 |
| GGACATAA | 0.0357 |
| AGCCATGG | -0.192 |
| GTGGAGGA | -0.0464 |
| CCGCGCGC | 0.24 |
| ATAATACG | 0.0652 |
| CTGGTTTC | 0.244 |
| AAATTGTC | 0.268 |
| TACTGGAA | 0.182 |
| ACGGAAAA | 0.177 |
| GTATTAAC | 0.132 |
| CCCGAAAG | 0.00951 |
| GAGTTTGA | 0.0997 |
| AAATTTGC | 0.0182 |

| Sequence | PBM E-score |
| --- | --- |
| AAACATTA | 0.207 |
| TTTACAAA | 0.294 |
| GATCGTGC | 0.0893 |
| AAAATAAG | 0.183 |
| AAAACCAA | 0.209 |
| CTCTCCTC | -0.168 |
| CCAATCTC | 0.0596 |
| GTGAAACA | 0.48 |
| AAAGTCCC | -0.0967 |
| ATTTTCAA | 0.193 |
| CAAACCCA | 0.262 |
| GAAATTAA | 0.294 |
| CATCCAGA | -0.00655 |
| AAATCTGC | 0.0398 |
| ACCAAAAA | 0.27 |
| ATTGCGAG | 0.127 |
| GAAATACA | -0.00127 |
| GTGTTCCA | 0.141 |
| CTCCCATA | -0.0685 |
| GACTGTAA | -0.0138 |
| ATCGCGAT | 0.0912 |
| ACTGAAAA | 0.101 |
| TTACCGAA | 0.276 |
| ACCCATCC | 0.00204 |
| CTGATACA | 0.28 |
| GATTTCAA | 0.159 |

| Sequence | PBM E-score |
| --- | --- |
| AGTGAAAT | 0.0994 |
| AAACCCCC | -0.122 |
| CACATAAG | 0.044 |
| CATGTTTC | 0.4 |
| GTCTCTGA | -0.168 |
| CTGTAATA | 0.119 |
| AAAAACAT | 0.241 |
| AAAGTTTC | 0.329 |
| CAACACCG | -0.103 |
| CAAACCGC | 0.00675 |
| TCACAAAA | 0.271 |
| CCGGTCGC | -0.0319 |
| ATGTAAAA | 0.349 |
| CATAAACC | 0.0477 |
| ATTAATTA | 0.237 |
| AATTAATA | 0.359 |
| AAGGTTTC | 0.148 |
| CAAAACGG | 0.302 |
| AAATCTGG | 0.21 |
| GATATAAA | 0.0834 |
| AGCTGGGA | -0.0199 |
| CAAAATAA | 0.33 |
| CATGAAAG | -0.00226 |
| AAAGTACC | -0.0428 |
| AGCGTTTC | 0.294 |
| AAACGATA | 0.279 |

| Sequence | PBM E-score |
| --- | --- |
| AACTTTCT | 0.128 |
| GACATTGA | 0.051 |
| AGGCGGGC | 0.0738 |
| GCCCCTCC | 0.445 |
| ATACATAA | 0.21 |
| CGAAACAG | 0.244 |
| AAAGTGCG | 0.0163 |
| AGTTTCTA | 0.16 |
| GATGGTTA | -0.0584 |
| CACCATGA | 0.0412 |
| CCTTTACA | -0.103 |
| CCGCGCGG | 0.321 |
| CCCAAAGA | 0.18 |
| AAATTTAT | 0.263 |
| GTATCGTA | 0.0508 |
| CTTTCAGA | 0.211 |
| AGGCCATA | -0.245 |
| GAACTTAA | 0.115 |
| AAAGCGAA | 0.133 |
| AATGAATC | 0.16 |
| AAGAAAAA | 0.158 |
| AAAGAATC | 0.136 |
| AAACGAAA | 0.248 |
| TTTGAAAA | 0.309 |
| AACAGCAG | 0.0314 |
| AACAAAAA | 0.332 |

| Sequence | PBM E-score |
| --- | --- |
| CGTATGAA | 0.213 |
| CAATACAC | 0.0704 |
| ATATATAA | 0.273 |
| CCCAGACC | -0.0973 |
| CTTGCATA | -0.045 |
| AAGACCTA | -0.0739 |
| ATCTGATG | 0.109 |
| GCGTTACA | 0.139 |
| ATAAACTA | 0.211 |
| GTCCAAAC | 0.0248 |
| AAACAAGT | 0.149 |
| ATGAAACA | 0.495 |
| GGTGCGAA | 0.2 |
| CTATATAA | 0.174 |
| ATGTAATA | 0.217 |
| CGTTTGAC | -0.0236 |
| GGGTTTAA | 0.215 |
| TATTGAAA | 0.304 |
| ACTATAAA | 0.241 |
| TGTTTTAA | 0.364 |
| GTAAAAAC | 0.206 |
| ATAATTAT | 0.195 |
| AAACGATT | 0.165 |
| ATGCACAG | -0.111 |
| CCTCCCCA | 0.329 |
| TGTTACAA | 0.387 |

| Sequence | PBM E-score |
| --- | --- |
| AACAGGGC | 0.0987 |
| ACGGAGGC | -0.187 |
| AACAGCGC | -0.0225 |
| GGCCGACC | -0.123 |
| ATAATATA | 0.301 |
| ATTAATCG | 0.273 |
| AGGGCGGC | -0.0895 |
| GCAAGGGA | -0.0936 |
| GAATGAAC | 0.016 |
| ATTAATCC | 0.0655 |
| AATGTTTA | 0.174 |
| ACTAGTTA | 0.027 |
| ATATAGAT | 0.179 |
| GTTTAAAC | 0.214 |
| ATACTAGG | 0.119 |
| ACTGCGAT | -0.072 |
| GACATAGA | 0.0743 |
| AAACACGA | 0.129 |
| CCGCCCGG | -0.0452 |
| CAATTGAA | 0.187 |
| ATCATCTC | 0.0683 |
| AGTTTTAT | 0.275 |
